# Test results as given in PubChem BioAssay.
# Active and inactive are the calls of the source.
# Tests used:
# [1] = small molecules captured by biotinylated probe aFSTL3 – biochemical, small-molecule microarray, fluorescence 635/667, stem cell growth factor project, primary screen (AID 1064); conditions: higher = more signal;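 further: measures binding of the biotinylated anti-FSTL3 antibody to printed compounds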
# [2] = binders from COS7 lysate, DM2A8 probe, primary screen, torsin A project, cell lysate, small-molecule microarray, fluorescence 635/667 (AID 1065); conditions: higher = more signal, COS7 lysate expressing mutant human TOR1A
# [3] = small molecules captured by biotinylated probe aFGF2 – biochemical, small-molecule microarray, fluorescence 635/667, stem cell growth factor project, primary screen (AID 1067); conditions: higher = more signal;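 further: measures binding of biotinylated aFGF2 protein to printed compounds on slides; z-score merges feature fluorescence and signal-to-noise across triplicate slides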
# [4] = small molecules captured by biotinylated probe aFGF10 – biochemical, small-molecule microarray, fluorescence 635/667, stem cell growth factor project, primary screen (AID 1071); conditions: higher = more signal;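 further: score merges 667 nm spot intensity and signal to noise from triplicate slides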
# [5] = molecular target: Neurogenic locus notch homolog protein 2 (Homo sapiens) (UniProt Q04721); assay: small molecules binding Notch2 protein – biochemical, small-molecule microarray, 635 nm fluorescence, stem cell growth factors, primary screen (AID 1073); conditions: higher = more signal
# Neurogenic locus notch homolog protein 2 (Homo sapiens), sequence (Q04721 whole entry, looked up, canonical isoform): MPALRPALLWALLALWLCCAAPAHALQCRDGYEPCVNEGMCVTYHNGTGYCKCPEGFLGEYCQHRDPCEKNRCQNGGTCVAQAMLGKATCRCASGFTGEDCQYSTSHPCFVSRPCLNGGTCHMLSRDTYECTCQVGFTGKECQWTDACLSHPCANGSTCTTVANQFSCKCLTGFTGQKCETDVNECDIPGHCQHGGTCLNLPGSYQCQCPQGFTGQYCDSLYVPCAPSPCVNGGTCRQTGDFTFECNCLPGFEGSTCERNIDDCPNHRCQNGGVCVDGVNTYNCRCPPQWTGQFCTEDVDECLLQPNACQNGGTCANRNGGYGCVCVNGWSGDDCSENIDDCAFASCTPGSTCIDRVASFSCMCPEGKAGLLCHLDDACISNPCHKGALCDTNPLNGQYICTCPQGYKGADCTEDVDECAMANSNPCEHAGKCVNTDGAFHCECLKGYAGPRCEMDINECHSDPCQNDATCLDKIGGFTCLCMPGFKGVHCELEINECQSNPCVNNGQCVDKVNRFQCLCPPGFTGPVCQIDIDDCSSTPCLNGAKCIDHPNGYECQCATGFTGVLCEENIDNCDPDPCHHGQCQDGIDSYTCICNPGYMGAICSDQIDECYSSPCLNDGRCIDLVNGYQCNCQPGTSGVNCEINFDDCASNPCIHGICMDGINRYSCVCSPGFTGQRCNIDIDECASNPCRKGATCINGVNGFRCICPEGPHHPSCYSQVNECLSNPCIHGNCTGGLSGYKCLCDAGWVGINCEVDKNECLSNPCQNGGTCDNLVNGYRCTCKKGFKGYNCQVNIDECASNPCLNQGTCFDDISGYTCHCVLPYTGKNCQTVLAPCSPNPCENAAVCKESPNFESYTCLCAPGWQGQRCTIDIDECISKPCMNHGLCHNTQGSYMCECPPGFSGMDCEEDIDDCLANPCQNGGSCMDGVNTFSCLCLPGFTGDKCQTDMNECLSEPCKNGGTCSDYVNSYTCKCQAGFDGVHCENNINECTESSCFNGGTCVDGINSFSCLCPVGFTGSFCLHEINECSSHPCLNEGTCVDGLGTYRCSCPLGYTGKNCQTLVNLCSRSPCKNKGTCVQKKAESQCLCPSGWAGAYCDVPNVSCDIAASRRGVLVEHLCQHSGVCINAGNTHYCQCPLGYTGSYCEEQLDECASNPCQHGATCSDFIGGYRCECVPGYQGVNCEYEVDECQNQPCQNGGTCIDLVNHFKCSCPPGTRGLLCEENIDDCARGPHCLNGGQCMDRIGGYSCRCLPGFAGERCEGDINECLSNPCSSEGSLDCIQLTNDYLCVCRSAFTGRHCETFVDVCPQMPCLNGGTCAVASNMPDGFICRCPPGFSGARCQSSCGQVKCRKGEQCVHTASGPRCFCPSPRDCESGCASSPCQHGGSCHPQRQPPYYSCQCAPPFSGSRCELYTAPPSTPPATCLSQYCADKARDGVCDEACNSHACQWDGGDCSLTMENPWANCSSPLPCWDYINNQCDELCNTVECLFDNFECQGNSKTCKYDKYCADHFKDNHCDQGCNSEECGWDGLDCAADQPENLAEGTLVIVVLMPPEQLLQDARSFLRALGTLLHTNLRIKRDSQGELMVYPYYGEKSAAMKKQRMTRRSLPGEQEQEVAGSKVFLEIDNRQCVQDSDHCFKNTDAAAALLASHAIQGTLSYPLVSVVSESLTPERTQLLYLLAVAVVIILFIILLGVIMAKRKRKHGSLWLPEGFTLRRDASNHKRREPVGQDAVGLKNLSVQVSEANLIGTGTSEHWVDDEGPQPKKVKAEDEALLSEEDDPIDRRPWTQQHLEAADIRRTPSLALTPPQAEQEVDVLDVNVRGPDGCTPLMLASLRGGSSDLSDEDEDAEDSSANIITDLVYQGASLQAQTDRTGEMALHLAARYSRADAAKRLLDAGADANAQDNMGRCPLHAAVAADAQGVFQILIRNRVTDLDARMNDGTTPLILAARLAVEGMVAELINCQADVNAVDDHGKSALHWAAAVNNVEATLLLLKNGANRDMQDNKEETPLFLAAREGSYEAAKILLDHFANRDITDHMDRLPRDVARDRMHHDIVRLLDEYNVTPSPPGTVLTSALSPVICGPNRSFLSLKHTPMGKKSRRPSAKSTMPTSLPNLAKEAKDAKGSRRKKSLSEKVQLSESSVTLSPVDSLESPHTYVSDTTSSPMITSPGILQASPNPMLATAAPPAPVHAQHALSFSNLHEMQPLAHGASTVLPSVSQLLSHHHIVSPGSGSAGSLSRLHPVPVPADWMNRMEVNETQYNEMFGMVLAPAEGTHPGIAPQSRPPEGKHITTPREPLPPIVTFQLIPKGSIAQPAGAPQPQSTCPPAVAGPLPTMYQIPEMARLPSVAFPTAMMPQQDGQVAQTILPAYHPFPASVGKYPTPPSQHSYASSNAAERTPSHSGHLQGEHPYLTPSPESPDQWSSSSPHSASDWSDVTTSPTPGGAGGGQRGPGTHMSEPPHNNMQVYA
# [6] = molecular target: Pro-neuregulin-1, membrane-bound isoform (Homo sapiens) (UniProt Q02297); assay: small molecules binding neuregulin-1 protein – biochemical, small-molecule microarray, fluorescence 635/667, psychiatric disease protein project, primary screen (AID 1075); conditions: NRG1 binding, 635 nm fluorescence, higher = more signal;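 further: score combines 667 nm spot fluorescence with signal to noise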
# Pro-neuregulin-1, membrane-bound isoform (Homo sapiens), sequence (Q02297 whole entry, looked up, the tested form may be a part, canonical isoform): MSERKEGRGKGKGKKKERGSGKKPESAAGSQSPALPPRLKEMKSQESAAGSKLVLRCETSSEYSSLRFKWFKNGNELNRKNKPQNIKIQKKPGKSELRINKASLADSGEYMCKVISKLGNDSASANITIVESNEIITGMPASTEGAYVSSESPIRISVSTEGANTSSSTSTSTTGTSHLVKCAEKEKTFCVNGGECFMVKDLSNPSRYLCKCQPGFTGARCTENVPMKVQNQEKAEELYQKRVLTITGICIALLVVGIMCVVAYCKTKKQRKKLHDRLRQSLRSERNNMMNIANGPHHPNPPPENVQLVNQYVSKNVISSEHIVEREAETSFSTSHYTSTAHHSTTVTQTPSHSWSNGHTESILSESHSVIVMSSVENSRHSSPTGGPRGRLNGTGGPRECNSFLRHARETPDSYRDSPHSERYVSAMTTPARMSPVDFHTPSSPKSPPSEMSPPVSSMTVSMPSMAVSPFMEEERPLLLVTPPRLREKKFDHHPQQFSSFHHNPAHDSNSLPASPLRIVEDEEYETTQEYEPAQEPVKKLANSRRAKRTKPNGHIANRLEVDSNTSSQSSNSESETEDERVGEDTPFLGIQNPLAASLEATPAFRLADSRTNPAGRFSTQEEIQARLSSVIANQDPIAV
# [7] = system: Neuregulin-1 EGF-like domain; assay: small molecules binding NRG1 EGF domain – biochemical, small-molecule microarray, 635 nm fluorescence, primary screen (AID 1081); conditions: higher = more signal;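 further: binding of the protein to compounds printed on small-molecule microarray slides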
# [8] = FRG1 expression reporter modulators in myotubes – cell-based, C2C12 myotubes, firefly/Renilla luciferase, luminescence, FRG1 inhibition for FSHD, primary screen (AID 1084); conditions: FRG1 promoter luciferase, higher = more signal, called active from +8 up or from −8 down
# [9] = small molecules captured by biotinylated probe aFST – biochemical, small-molecule microarray, fluorescence 635/667, stem cell growth factor project, primary screen (AID 1086); conditions: higher = more signal;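 further: score merges 667 nm fluorescence with signal-to-noise of each printed compound spot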
# [10] = binders of probe aHhip on microarray, primary screen, stem cell growth factor project, biochemical, small-molecule microarray, fluorescence 635/667 (AID 1087); conditions: higher = more signal;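 further: score merges spot fluorescence at 667nm with spot signal to noise ratio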
compound,measurement,setting,value
COc1ccc([Si](C)(C)[C@@H]2[C@@H](CC(=O)N(CCO)Cc3ccccc3)O[C@]3(C(=O)N(Cc4cccc(N5CCCCC5=O)c4)c4ccccc43)[C@H]2C)cc1,composite z-score,[1],0.0001
same,composite z-score,[2],0.585
same,composite z-score,[3],-0.0019
same,composite z-score,[4],0.212
same,composite z-score,[5],0.185
same,composite z-score,[6],1.72
same,composite z-score,[7],1.23
same,z-score,[8],0.306 (inactive)
same,composite z-score,[9],0.222
same,composite z-score,[10],-0.181
COC(=O)C(CC#Cc1ccc2c(c1)[C@]1(C(=O)N2)[C@H](c2ccc(O)cc2)N2[C@H](c3ccccc3)[C@H](c3ccccc3)OC(=O)[C@H]2[C@@H]1C(=O)NC[C@H](O)c1ccccc1)C(=O)OC,composite z-score,[1],-0.14
same,composite z-score,[2],0.249
same,composite z-score,[3],-0.0592
same,composite z-score,[4],1.06
same,composite z-score,[5],0.791
same,composite z-score,[6],-0.0744
same,composite z-score,[7],1.4
same,z-score,[8],0.798 (inactive)
same,composite z-score,[9],0.257
same,composite z-score,[10],0.0749
NCCCCCNC(=O)[C@H]1C[C@H]2C(=O)N3CCC[C@H]3C(=O)N2[C@H]1c1cccc(OCCO)c1,composite z-score,[1],1.46
same,composite z-score,[2],0.161
same,composite z-score,[3],-0.0448
same,composite z-score,[4],0.179
same,composite z-score,[5],-0.0052
same,composite z-score,[6],1.52
same,composite z-score,[7],1.43
same,z-score,[8],1.91 (inactive)
same,composite z-score,[9],0.534
same,composite z-score,[10],0.0873
OCCCC1=CC(c2ccc(CN3CCCC3)cc2)N(Cc2cc3c(cc2Br)OCO3)CC1 (stereo not given),composite z-score,[1],0.492
same,composite z-score,[2],0.52
same,composite z-score,[3],-0.135
same,composite z-score,[4],-0.373
same,composite z-score,[5],-0.108
same,composite z-score,[6],-0.384
same,composite z-score,[7],0.748
same,z-score,[8],-0.0594 (inactive)
same,composite z-score,[9],0.47
same,composite z-score,[10],-0.0237
CO[C@H]1O[C@H](CO)[C@@H](OC(=O)Nc2ccc(Br)cc2)[C@@H]2OC(=O)[C@@H](Cc3ccccc3)C/C=C/C[C@H](Cc3ccccc3)C(=O)O[C@@H]12,composite z-score,[1],-0.159
same,composite z-score,[2],1.01
same,composite z-score,[3],-0.07
same,composite z-score,[4],0.79
same,composite z-score,[5],1.15
same,composite z-score,[6],1.25
same,composite z-score,[7],1.09
same,z-score,[8],0.147 (inactive)
same,composite z-score,[9],0.0279
same,composite z-score,[10],-0.0645
CN1C2C=C(CCCO)C(C3C(=O)N(C(N)=O)C(=O)C32)C1C1CC1 (stereo not given),composite z-score,[1],-0.263
same,composite z-score,[2],0.416
same,composite z-score,[3],-0.0959
same,composite z-score,[4],-0.148
same,composite z-score,[5],-0.536
same,composite z-score,[6],0.0343
same,composite z-score,[7],0.949
same,z-score,[8],0.397 (inactive)
same,composite z-score,[9],-0.57
same,composite z-score,[10],0.0274
CO[C@H]1O[C@H](CO)[C@@H](OC(=O)CCc2ccccc2)[C@@H]2OC(=O)[C@@H](Cc3ccccc3)C/C=C/C[C@H](Cc3ccccc3)C(=O)O[C@@H]12,composite z-score,[1],-0.0519
same,composite z-score,[2],0.595
same,composite z-score,[3],-0.0962
same,composite z-score,[4],0.242
same,composite z-score,[5],0.185
same,composite z-score,[6],0.438
same,composite z-score,[7],0.756
same,z-score,[8],0.248 (inactive)
same,composite z-score,[9],0.671
same,composite z-score,[10],0.0854
CCCCC(CC)C(O)C1C=CC2C(=O)N(c3ccccc3)C(=O)C2N1Nc1ccc(C#N)cc1 (stereo not given),composite z-score,[1],0.883
same,composite z-score,[2],0.468
same,composite z-score,[3],0.332
same,composite z-score,[4],1
same,composite z-score,[5],1.59
same,composite z-score,[6],0.893
same,composite z-score,[7],1.31
same,z-score,[8],-0.257 (inactive)
same,composite z-score,[9],1.66
same,composite z-score,[10],-0.183
C=CCOC(=O)[C@@H]1[C@H]2C(=O)O[C@H](c3ccccc3)[C@H](c3ccccc3)N2[C@H](c2ccc(OCCOC(=O)[C@@H]3C[C@@H]4C(=O)N[C@@H](CCCC[N+](C)(C)C)C(=O)N4[C@@H]3c3ccc(O)cc3)cc2)[C@@]12C(=O)Nc1ccc(I)cc12,composite z-score,[1],-0.106
same,composite z-score,[2],0.956
same,composite z-score,[3],-0.0005
same,composite z-score,[4],0.884
same,composite z-score,[5],0.617
same,composite z-score,[6],1.2
same,composite z-score,[7],1.38
same,z-score,[8],3.51 (inactive)
same,composite z-score,[9],-0.0446
same,composite z-score,[10],-0.16
C=CC[C@]1(C(=O)N2CCCCC2)N=C(c2ccc(OCCCO)cc2)O[C@H]1c1ccccc1CN=[N+]=[N-],composite z-score,[1],-0.25
same,composite z-score,[2],0.516
same,composite z-score,[3],0.238
same,composite z-score,[4],0.546
same,composite z-score,[5],1.42
same,composite z-score,[6],1.17
same,composite z-score,[7],1.24
same,z-score,[8],-1.08 (inactive)
same,composite z-score,[9],0.907
same,composite z-score,[10],-0.0699
C=C(C(=O)CC[C@H](OC(=O)c1ccccc1-c1ccccc1C(=O)O)c1cccc(OCCO)c1)C(C)C,composite z-score,[1],-0.337
same,composite z-score,[2],-0.062
same,composite z-score,[3],-0.109
same,composite z-score,[4],0.211
same,composite z-score,[5],-0.275
same,composite z-score,[6],0.262
same,composite z-score,[7],0.0799
same,z-score,[8],-0.0752 (inactive)
same,composite z-score,[9],-0.224
same,composite z-score,[10],-0.134
COc1ccc([Si](C)(C)[C@@H]2[C@@H](CC(=O)N3Cc4ccccc4C[C@H]3CO)O[C@]3(C(=O)N(Cc4ccc(N5C(=O)c6cccc7cccc5c67)cc4)c4ccccc43)[C@H]2C)cc1,composite z-score,[1],-0.184
same,composite z-score,[2],0.614
same,composite z-score,[3],-0.0136
same,composite z-score,[4],0.637
same,composite z-score,[5],1.21
same,composite z-score,[6],0.325
same,composite z-score,[7],1.17
same,z-score,[8],-1.88 (inactive)
same,composite z-score,[9],0.0242
same,composite z-score,[10],-0.361
COCCOC(=O)N1C(=O)[C@@]2(c3cc(C#CC4=CCCCC4)ccc31)[C@H](C(=O)Nc1nc3ccccc3s1)[C@H]1C(=O)O[C@H](c3ccccc3)[C@H](c3ccccc3)N1[C@@H]2c1ccc(O)cc1,composite z-score,[1],-0.528
same,composite z-score,[2],1.39
same,composite z-score,[3],0.0156
same,composite z-score,[4],0.176
same,composite z-score,[5],0.992
same,composite z-score,[6],1.15
same,composite z-score,[7],1.03
same,z-score,[8],0.0402 (inactive)
same,composite z-score,[9],1.13
same,composite z-score,[10],0.103
C=CCNC(=O)[C@@H]1[C@H]2C(=O)O[C@H](c3ccccc3)[C@H](c3ccccc3)N2[C@H](c2ccccc2OCCO)[C@@]12C(=O)N(C(=O)OCCOC)c1ccc(C#CC3(O)CCCCCC3)cc12,composite z-score,[1],-0.249
same,composite z-score,[2],0.356
same,composite z-score,[3],-0.0004
same,composite z-score,[4],0.427
same,composite z-score,[5],1.14
same,composite z-score,[6],1.16
same,composite z-score,[7],1.14
same,z-score,[8],-0.257 (inactive)
same,composite z-score,[9],0.771
same,composite z-score,[10],-0.0994
C=C(COC)/C(=C/C[C@H](OC(=O)c1ccncc1)c1ccccc1OCCO)c1cc(C(=O)OC)ccc1OC,composite z-score,[1],-0.457
same,composite z-score,[2],0.562
same,composite z-score,[3],-0.167
same,composite z-score,[4],0.67
same,composite z-score,[5],0.302
same,composite z-score,[6],1.16
same,composite z-score,[7],0.869
same,z-score,[8],-0.872 (inactive)
same,composite z-score,[9],0.431
same,composite z-score,[10],-0.442
COCCOC(=O)N1C(=O)[C@@]2(c3ccccc31)[C@H](C(=O)NC[C@H](O)c1ccccc1)[C@H]1C(=O)O[C@H](c3ccccc3)[C@H](c3ccccc3)N1[C@@H]2c1ccc(O)cc1,composite z-score,[1],-0.19
same,composite z-score,[2],0.23
same,composite z-score,[3],0.0017
same,composite z-score,[4],0.941
same,composite z-score,[5],1.55
same,composite z-score,[6],0.57
same,composite z-score,[7],1.25
same,z-score,[8],-0.677 (inactive)
same,composite z-score,[9],0.839
same,composite z-score,[10],0.689
CCCCCC1=C2CNC(C)(C(=O)OC)C=C2C(C)C1=O (stereo not given),composite z-score,[1],0.59
same,composite z-score,[2],-0.414
same,composite z-score,[3],-0.0676
same,composite z-score,[4],0.0477
same,composite z-score,[5],0.363
same,composite z-score,[6],1.07
same,composite z-score,[7],0.972
same,z-score,[8],1.78 (inactive)
same,composite z-score,[9],0.0861
same,composite z-score,[10],0.376
